The panel holds about 83,000 compounds, 20% with a hit somewhere; the sample as a whole holds those more often.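 Note: values are percent growth. 100 is the growth of untreated cells, values between 100 and 0 indicate rising inhibition; between -100 and 0 indicates cell death.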 Calls of active or inactive are those of the source. How the source made its calls: active means growth percent below 10; inactive means the rest.
Experiments:
Assay in all cases: NCI-60 one-dose screen, 48 h (100 = growth as untreated, 0 = no growth, -100 = all killed)
Conditions in all cases: 10 µM unless noted
RPMI-8226 leukemia = system: RPMI-8226 leukemia
OVCAR-8 ovarian = system: OVCAR-8 ovarian
OVCAR-5 ovarian = system: OVCAR-5 ovarian
OVCAR-4 ovarian = system: OVCAR-4 ovarian
SK-OV-3 ovarian = system: SK-OV-3 ovarian
IGROV1 ovarian = system: IGROV1 ovarian
OVCAR-3 ovarian = system: OVCAR-3 ovarian
HS 578T breast = system: HS 578T breast
NCI/ADR-RES ovarian = system: NCI/ADR-RES ovarian
T-47D breast = system: T-47D breast
BT-549 breast = system: BT-549 breast
MDA-MB-435 melanoma = system: MDA-MB-435 melanoma
SW-620 colon = system: SW-620 colon
MCF7 breast = system: MCF7 breast
HCT-116 colon = system: HCT-116 colon
KM12 colon = system: KM12 colon
HCC-2998 colon = system: HCC-2998 colon

Measured: growth

NC(=O)Nc1ccc2ncnc(Nc3ccc(Cl)cc3)c2c1
inactive: RPMI-8226 leukemia 101% | OVCAR-8 ovarian 89.5% | OVCAR-5 ovarian 83.6% | OVCAR-4 ovarian 91.9% | SK-OV-3 ovarian 30.2% | IGROV1 ovarian 61% | OVCAR-3 ovarian 74.2% | HS 578T breast 87.8% | NCI/ADR-RES ovarian 88.7% | T-47D breast 61.6% | BT-549 breast 92.4% | MDA-MB-435 melanoma 97.8% | SW-620 colon 99.1% | MCF7 breast 86.5% | HCT-116 colon 96.4% | KM12 colon 98.5%

Cc1cccc(OCC(O)CN2CCN(c3ccc(Cl)cc3)CC2)c1 (stereo not given)
inactive: RPMI-8226 leukemia 103% | OVCAR-8 ovarian 94.9% | OVCAR-5 ovarian 103% | OVCAR-4 ovarian 106% | SK-OV-3 ovarian 115% | IGROV1 ovarian 124% | OVCAR-3 ovarian 104% | HS 578T breast 107% | T-47D breast 107% | BT-549 breast 99.6% | MDA-MB-435 melanoma 111% | SW-620 colon 104% | MCF7 breast 87.5% | HCT-116 colon 86.7% | HCC-2998 colon 110% | KM12 colon 106%

N#Cc1c(-c2ccccc2)nc(SCC(=O)Nc2nc(-c3ccc(Cl)cc3)cs2)[nH]c1=O
inactive: RPMI-8226 leukemia 92.5% | OVCAR-8 ovarian 99.1% | OVCAR-5 ovarian 90.7% | OVCAR-4 ovarian 110% | SK-OV-3 ovarian 85.2% | IGROV1 ovarian 96.5% | OVCAR-3 ovarian 108% | HS 578T breast 88.6% | NCI/ADR-RES ovarian 103% | T-47D breast 81.8% | BT-549 breast 93.6% | MDA-MB-435 melanoma 99.6% | SW-620 colon 113% | MCF7 breast 91.7% | HCC-2998 colon 81.5% | KM12 colon 103%

COc1nc2ccc(C)cc2cc1-c1nc2c(cnn2-c2ccc(Br)cc2)c(=O)[nH]1
inactive: RPMI-8226 leukemia 33.2% | OVCAR-8 ovarian 40.7% | OVCAR-5 ovarian 73.2% | OVCAR-4 ovarian 58% | SK-OV-3 ovarian 43.3% | IGROV1 ovarian 38.4% | HS 578T breast 34.3% | NCI/ADR-RES ovarian 14.2% | T-47D breast 58.3% | SW-620 colon 28.6% | MCF7 breast 21.8% | HCT-116 colon 13.7% | HCC-2998 colon 88.4% | KM12 colon 25%
active: OVCAR-3 ovarian -17% | MDA-MB-435 melanoma -27.1%

CN1CCN(c2ccc(-c3ccc4ncc(C#N)c(Nc5ccc(F)c(Cl)c5)c4c3)cc2)CC1
inactive: OVCAR-8 ovarian 47.9% | OVCAR-5 ovarian 57.6% | OVCAR-4 ovarian 46.8% | SK-OV-3 ovarian 27% | IGROV1 ovarian 11.4% | HS 578T breast 43.3% | NCI/ADR-RES ovarian 50.5% | T-47D breast 60.7% | BT-549 breast 63.3% | MDA-MB-435 melanoma 21.6% | SW-620 colon 21.5% | MCF7 breast 51.4% | HCT-116 colon 18.2% | HCC-2998 colon 48.6% | KM12 colon 57.2%
active: RPMI-8226 leukemia 4.87%

C#Cc1cccc(NC(=O)Nc2ccccc2NC(=O)CCl)c1
inactive: RPMI-8226 leukemia 10.7% [8.25 µM] | SK-OV-3 ovarian 85.3% [8.25 µM]
active: OVCAR-8 ovarian -13.6% [8.25 µM] | OVCAR-5 ovarian -26% [8.25 µM] | OVCAR-4 ovarian -33.4% [8.25 µM] | OVCAR-3 ovarian -74.8% [8.25 µM] | HS 578T breast -1.15% [8.25 µM] | NCI/ADR-RES ovarian -2.56% [8.25 µM] | T-47D breast 1.49% [8.25 µM] | BT-549 breast -27% [8.25 µM] | MDA-MB-435 melanoma -68.7% [8.25 µM] | SW-620 colon -5.75% [8.25 µM] | MCF7 breast 0.96% [8.25 µM] | HCT-116 colon 0.401% [8.25 µM] | HCC-2998 colon -29.4% [8.25 µM] | KM12 colon -37.6% [8.25 µM]

O=[N+]([O-])c1ccc(Cl)c(-c2cc(CCCCO)on2)c1
inactive: RPMI-8226 leukemia 105% | OVCAR-8 ovarian 105% | OVCAR-5 ovarian 101% | SK-OV-3 ovarian 113% | IGROV1 ovarian 105% | OVCAR-3 ovarian 111% | HS 578T breast 99.7% | NCI/ADR-RES ovarian 101% | T-47D breast 88.8% | BT-549 breast 99.7% | MDA-MB-435 melanoma 103% | SW-620 colon 104% | MCF7 breast 100% | HCT-116 colon 105% | HCC-2998 colon 108% | KM12 colon 104%

Cc1ccc(-c2nc(SCC(=O)Nc3nc(-c4ccc(Cl)cc4)cs3)[nH]c(=O)c2C#N)cc1
inactive: RPMI-8226 leukemia 103% | OVCAR-8 ovarian 92.3% | OVCAR-5 ovarian 94.3% | OVCAR-4 ovarian 111% | SK-OV-3 ovarian 100% | IGROV1 ovarian 105% | OVCAR-3 ovarian 115% | HS 578T breast 90.5% | T-47D breast 87.2% | BT-549 breast 83.6% | MDA-MB-435 melanoma 107% | SW-620 colon 107% | MCF7 breast 97.7% | HCC-2998 colon 109% | KM12 colon 96.1%

O=CN(SSN(C=O)C1CCCCC1)C1CCCCC1
inactive: RPMI-8226 leukemia 120% | OVCAR-8 ovarian 104% | OVCAR-5 ovarian 113% | OVCAR-4 ovarian 101% | SK-OV-3 ovarian 113% | IGROV1 ovarian 100% | HS 578T breast 112% | NCI/ADR-RES ovarian 116% | T-47D breast 79.2% | MDA-MB-435 melanoma 110% | SW-620 colon 92.3% | MCF7 breast 102% | HCT-116 colon 85.9% | HCC-2998 colon 116% | KM12 colon 104%

O=C(CSc1nccc(Nc2ccc(S(=O)(=O)Nc3nccs3)cc2)n1)c1ccc(C(F)(F)F)cc1
inactive: RPMI-8226 leukemia 104% | OVCAR-8 ovarian 96.2% | OVCAR-5 ovarian 111% | OVCAR-4 ovarian 106% | SK-OV-3 ovarian 96.9% | IGROV1 ovarian 91.1% | HS 578T breast 98.5% | NCI/ADR-RES ovarian 98.5% | T-47D breast 82.1% | BT-549 breast 88.2% | MDA-MB-435 melanoma 99% | SW-620 colon 102% | MCF7 breast 94.2% | HCT-116 colon 86.7% | HCC-2998 colon 112% | KM12 colon 106%

CN(C(=O)NCc1cccc(F)c1Cl)[C@H](COC(=O)Nc1cc2ccccc2cn1)CC(O)CO (stereo not given in full)
active: HS 578T breast -0.749%
inactive: RPMI-8226 leukemia 119% | OVCAR-8 ovarian 88.1% | OVCAR-5 ovarian 95.8% | OVCAR-4 ovarian 94.6% | SK-OV-3 ovarian 78.5% | OVCAR-3 ovarian 103% | T-47D breast 89% | BT-549 breast 43.9% | MDA-MB-435 melanoma 104% | SW-620 colon 92.2% | MCF7 breast 98.9% | HCT-116 colon 95.4% | HCC-2998 colon 110% | KM12 colon 104%

CN1C(=O)N(C)C2Nn3c(s/c(=C\c4ccccc4)c3=O)=NC21 (stereo not given)
inactive: RPMI-8226 leukemia 101% | OVCAR-8 ovarian 96% | OVCAR-5 ovarian 100% | SK-OV-3 ovarian 100% | IGROV1 ovarian 100% | OVCAR-3 ovarian 100% | HS 578T breast 96.2% | NCI/ADR-RES ovarian 99.7% | T-47D breast 98.2% | BT-549 breast 97.1% | MDA-MB-435 melanoma 85.9% | SW-620 colon 96.9% | MCF7 breast 87.1% | HCT-116 colon 88.8% | HCC-2998 colon 104% | KM12 colon 97.5%

COC(=O)c1ccc2[nH]c(O)c(C(=Nc3ccc(N(C)C(=O)CN4CCN(C)CC4)cc3)c3ccccc3)c2c1
inactive: OVCAR-8 ovarian 26% | OVCAR-5 ovarian 57.2% | OVCAR-4 ovarian 34.2% | OVCAR-3 ovarian 50.5% | NCI/ADR-RES ovarian 83.8% | T-47D breast 59.8% | BT-549 breast 11.2% | MDA-MB-435 melanoma 27.2% | MCF7 breast 27.6% | HCC-2998 colon 25.7% | KM12 colon 13.9%
active: RPMI-8226 leukemia -6.02% | SK-OV-3 ovarian 5.32% | HS 578T breast -18.2% | SW-620 colon 6.45% | HCT-116 colon 6.52%

CNCCCC12CCC(c3ccccc31)c1ccccc12
inactive: RPMI-8226 leukemia 91% | OVCAR-8 ovarian 99.7% | OVCAR-5 ovarian 90.2% | OVCAR-4 ovarian 86.8% | SK-OV-3 ovarian 85.2% | IGROV1 ovarian 82.7% | OVCAR-3 ovarian 107% | HS 578T breast 87.3% | T-47D breast 89% | BT-549 breast 78.3% | MDA-MB-435 melanoma 78.9% | SW-620 colon 98.2% | MCF7 breast 87.3% | HCT-116 colon 69.1% | KM12 colon 94.1%

Oc1ccc(-c2nc3ccc4[nH]ncc4c3c3c2CCCC3)c2cccnc12
active: RPMI-8226 leukemia -6.23% | OVCAR-8 ovarian 9.31% | SK-OV-3 ovarian -0.881% | IGROV1 ovarian 6.65% | HS 578T breast -14.7% | NCI/ADR-RES ovarian 7.95% | BT-549 breast -12.9% | MDA-MB-435 melanoma -7.42% | SW-620 colon 7.64% | MCF7 breast 2.05% | HCT-116 colon 2.74% | HCC-2998 colon 5.08% | KM12 colon 2.51%
inactive: OVCAR-5 ovarian 21.9% | OVCAR-3 ovarian 18.3% | T-47D breast 15.1%

COc1cc(C)c(Cc2cnc(N)nc2N)cc1OC
inactive: RPMI-8226 leukemia 82.1% | OVCAR-8 ovarian 105% | OVCAR-5 ovarian 99.6% | OVCAR-4 ovarian 99.5% | SK-OV-3 ovarian 105% | OVCAR-3 ovarian 114% | HS 578T breast 103% | T-47D breast 92.7% | MDA-MB-435 melanoma 112% | SW-620 colon 102% | MCF7 breast 101% | HCT-116 colon 112% | HCC-2998 colon 108% | KM12 colon 111%

Source: PubChem BioAssay (NCI)
